Assay results from PubChem BioAssay (EPA / NIEHS).
Results filed as inconclusive are left out. Calls of active or inactive are those of the source. Rule for the calls: active = hit-call score of the fitted dose curve at least 0.9, where 1 is the maximum; inconclusive = response in the unintended direction; inactive = score below 0.9.

target: sheep Cyclooxygenase-1 (Cox1), PTGS1 (gene 443551) (UniProt P05979); test: NVS_ENZ_oCOX1: NovaScreen (NVS) Enzymatic Assay for sheep Cyclooxygenase-1 (Cox1) (AID 2283239);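 note: actives reduce cyclooxygenase activity so potencies are for inhibitors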
Protocol: NVS_ENZ_oCOX1 is a biochemical, single-readout assay that uses extracted gene-proteins from Ovine seminal vesicles in a tissue-based cell-free assay. Measurements were taken 0.66 hour after chemical dosing in a 96-well plate.NVS_ENZ_oCOX1 is one of one assay component(s) measured or calculated from the NVS_ENZ_oCOX1 assay. It is designed to make measurements of enzyme activity, a form of enzyme reporter, as detected with absorbance signals by Colorimetric technology.Data from the assay component NVS_ENZ_oCOX1 was analyzed into 1 assay endpoint. This assay endpoint, NVS_ENZ_oCOX1, was analyzed in the positive analysis fitting direction relative to DMSO as the negative control and baseline of activity. Using a type of enzyme reporter, loss-of-signal activity can be used to understand changes in the enzymatic activity as they relate to the gene PTGS1. Furthermore, this assay endpoint can be referred to as a primary readout, because this assay has produced multiple assay endpoints where this one serves a enzymatic activity function. To generalize the intended target to other relatable targets, this assay endpoint is annotated to the oxidoreductase intended target family, where the subfamily is cyclooxygenase.
Binding assays used specific radioligands (tritiated, iodinated) with non-radioactive competitive displacement ligands in agonist or antagonist protocols (as indicated) and various reference compounds and inhibitors to titrate specific binding to receptors and transporters. Most enzyme assays (CYPs, kinases, phosphatases, proteases, HDACs) used recombinant protein and specific substrates (fluorescence mostly, some colorimetric and radioactive) and inhibitors, followed by a biochemical separation of substrate and product. All assays for the biochemical HTS were initially run in duplicate at a single concentration (10 uM for CYP450 assays and 25 uM for all others). […] Each assay was run with positive and negative controls, and concurrent controls on every plate. The follow-up (secondary) screen tested active chemical-pairs in concentration series, as well as a few additional assays not tested in the primary screen, some selected negative inactives, and several cases re-run in the concentration series for confirmatory purposes.

sheep Cyclooxygenase-1 (Cox1), PTGS1 (gene 443551), sequence (P05979 whole entry, looked up): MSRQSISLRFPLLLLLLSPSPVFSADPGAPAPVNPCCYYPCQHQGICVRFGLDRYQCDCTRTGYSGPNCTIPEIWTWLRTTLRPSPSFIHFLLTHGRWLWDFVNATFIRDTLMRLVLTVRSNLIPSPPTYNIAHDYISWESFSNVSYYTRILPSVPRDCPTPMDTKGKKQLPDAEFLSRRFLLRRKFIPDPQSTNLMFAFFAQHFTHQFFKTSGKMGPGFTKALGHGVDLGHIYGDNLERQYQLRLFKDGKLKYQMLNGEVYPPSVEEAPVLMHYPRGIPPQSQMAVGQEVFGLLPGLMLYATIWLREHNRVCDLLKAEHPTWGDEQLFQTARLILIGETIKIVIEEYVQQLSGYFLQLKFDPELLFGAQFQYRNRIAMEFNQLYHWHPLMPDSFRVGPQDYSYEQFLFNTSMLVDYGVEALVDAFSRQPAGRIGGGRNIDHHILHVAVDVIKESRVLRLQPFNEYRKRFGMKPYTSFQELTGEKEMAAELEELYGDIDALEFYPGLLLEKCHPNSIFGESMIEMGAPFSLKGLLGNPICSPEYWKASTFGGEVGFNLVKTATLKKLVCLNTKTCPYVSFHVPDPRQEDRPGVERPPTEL

Row | Structure (SMILES) | outcome | AC50
1 | CCc1cc(SCc2sc(-c3ccc(C(F)(F)F)cc3)nc2CN2CCN(c3ccc(OC)cc3)CC2)ccc1OCC(=O)O | inactive | –
2 | CC[C@H](C)C(=O)O[C@H]1C[C@@H](C)C=C2C=C[C@H](C)[C@H](CC[C@@H]3C[C@@H](O)CC(=O)O3)[C@H]21 | – | 34.3 µM (active)
3 | Cc1ccc(C)c(O)c1 | inactive | –
4 | O=C(OC[C@H]1O[C@@H](OC(=O)c2cc(O)c(O)c(OC(=O)c3cc(O)c(O)c(O)c3)c2)[C@H](OC(=O)c2cc(O)c(O)c(OC(=O)c3cc(O)c(O)c(O)c3)c2)[C@@H](OC(=O)c2cc(O)c(O)c(OC(=O)c3cc(O)c(O)c(O)c3)c2)[C@@H]1OC(=O)c1cc(O)c(O)c(OC(=O)c2cc(O)c(O)c(O)c2)c1)c1cc(O)c(O)c(OC(=O)c2cc(O)c(O)c(O)c2)c1 | – | 4.31 µM (active)
5 | O=C1OC(=O)C2C3C=CC(C3)C12 (centres undefined) | inactive | –
6 | C[C@](N)(Cc1ccc(O)c(O)c1)C(=O)O | – | 2.33 µM (active)
7 | CCCCCCc1ccc(O)cc1O | – | 5.25 µM (active)
8 | Oc1ccc2c(c1)-c1ccccc1C2 | inactive | –
9 | CC(C)=CCC/C(C)=C\CO | – | 25 µM (active)
10 | COCCOCCOCCOC | inactive | –
11 | CCOC(=O)c1ccc(C2CCC(NC[C@H](O)COc3ccc(O)c(NS(C)(=O)=O)c3)CC2)cc1 (some centres undefined) | – | 15.2 µM (active)
12 | CC(C)c1cccc(C(C)C)c1N1C(=O)c2ccc(O)cc2C1=O | – | 2.48 µM (active)
13 | Nc1nc2ncc(CNc3ccc(C(=O)N[C@@H](CCC(=O)O)C(=O)O)cc3)nc2c(=O)[nH]1 | – | 11 µM (active)
14 | CC(C)=CCCC(C)CCO (centres undefined) | – | 21.6 µM (active)
